# Assay results from paper PMC4336329 (PLoS ONE, 2015).
# Out of some 310,000 compounds screened, about 14,000 (4.5%) showed an effect of 50% or more. Effects have a minus sign here. This is one part of a sample in which strong results are shown more often than they occur.
# Target: human ether-à-go-go-related gene (hERG) potassium channel (human, UniProt Q12809)
# Assay: primary screen, population patch clamp on CHO cells stably expressing hERG; higher = less effect of the substance
# 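Further: peak tail current of the secondary pulse compared with the same well before compound.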
# human ether-à-go-go-related gene (hERG) potassium channel, sequence (Q12809 whole entry, looked up): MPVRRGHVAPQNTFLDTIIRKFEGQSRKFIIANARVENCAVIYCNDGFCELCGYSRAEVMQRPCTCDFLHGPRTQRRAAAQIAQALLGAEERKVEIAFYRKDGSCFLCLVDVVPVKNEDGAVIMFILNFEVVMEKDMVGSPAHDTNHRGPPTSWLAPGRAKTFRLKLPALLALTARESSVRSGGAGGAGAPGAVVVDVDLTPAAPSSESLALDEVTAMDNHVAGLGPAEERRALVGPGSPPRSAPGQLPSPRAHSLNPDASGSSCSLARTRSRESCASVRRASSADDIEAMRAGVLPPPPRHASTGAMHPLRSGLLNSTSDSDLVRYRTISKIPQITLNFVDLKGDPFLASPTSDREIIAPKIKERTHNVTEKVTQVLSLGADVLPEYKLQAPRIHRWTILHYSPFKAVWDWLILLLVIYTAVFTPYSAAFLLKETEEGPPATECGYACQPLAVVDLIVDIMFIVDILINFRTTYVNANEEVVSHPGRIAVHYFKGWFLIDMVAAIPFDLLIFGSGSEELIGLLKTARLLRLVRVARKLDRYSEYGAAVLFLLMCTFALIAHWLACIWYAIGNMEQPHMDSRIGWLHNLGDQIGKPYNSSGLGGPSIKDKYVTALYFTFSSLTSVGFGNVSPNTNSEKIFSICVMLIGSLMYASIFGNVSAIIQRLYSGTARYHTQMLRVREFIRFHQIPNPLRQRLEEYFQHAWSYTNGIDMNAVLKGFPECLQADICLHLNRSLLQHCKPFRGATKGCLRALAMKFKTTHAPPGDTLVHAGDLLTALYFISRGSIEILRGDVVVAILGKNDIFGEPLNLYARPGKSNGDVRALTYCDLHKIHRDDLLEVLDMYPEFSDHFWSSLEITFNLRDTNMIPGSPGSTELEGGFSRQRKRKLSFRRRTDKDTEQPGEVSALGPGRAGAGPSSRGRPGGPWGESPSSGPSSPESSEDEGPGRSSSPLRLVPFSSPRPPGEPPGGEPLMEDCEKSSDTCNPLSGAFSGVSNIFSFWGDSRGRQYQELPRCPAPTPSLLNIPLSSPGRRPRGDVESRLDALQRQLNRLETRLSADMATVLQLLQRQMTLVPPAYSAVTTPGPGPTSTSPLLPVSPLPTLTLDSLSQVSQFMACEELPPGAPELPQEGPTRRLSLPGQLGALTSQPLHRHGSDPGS
row,Structure (SMILES),"hERG current change (%, negative = inhibition) at 10uM [%]"
1,CCCn1c2ccccc2c2cnn(CC(=O)NC(C)CC)c(=O)c21 (stereo not shown),7.84
2,COc1ccccc1-n1c(C)nnc1SCC(=O)NCc1ccccc1,11.5
3,Cc1csc(C(C)NC(=O)c2ccc(OC3CCN(CCc4ccccc4)CC3)cc2)n1 (stereo not shown),-66.2
4,Cc1cccc(NC(=O)NCC(c2ccc(F)cc2)N2CCN(C)CC2)c1 (stereo not shown),-42.6
5,CN1CCN(S(=O)(=O)c2ccc3c4c(cccc24)C(=O)N3)CC1,-0.59
6,O=C(CCCSc1nc2ccccc2[nH]1)NCc1ccccc1,-23.9
7,Cc1ccc(C(=O)NCc2ccccc2CN2CCCC2)cc1S(=O)(=O)N1CCOCC1,-61.4
8,O=C(NCCCN=C1NS(=O)(=O)c2ccccc21)c1ccco1,-10
9,O=C(CCN1C(=O)c2ccccc2C1=O)N1CCCCCC1,0.431
10,Cc1ccc(NC(=O)CSc2nc(=O)n(CCN(C)C)c3c2CCCC3)cc1Cl,-59.8
11,O=C(CN1C(=O)S/C(=C\c2ccccc2F)C1=O)NCCCn1ccnc1,-9.34
12,Cl.Fc1ccc(C(OCCN2CCCC2)c2ccc(F)cc2)cc1,-71.3
13,CC(=O)Nc1ccc(NC(=O)C(C)Sc2n[nH]c(=O)n2Cc2ccccc2)cc1 (stereo not shown),16
14,N#Cc1ccc(N2CCOCC2)nc1,-0.729
15,CCCCCCn1c(O)c(C=NCCN2CCOCC2)c(=O)[nH]c1=O,-7.56
16,CCOC(=O)C1CCN(S(=O)(=O)c2ccc(C)cc2)CC1,3.36
17,O=C(/C=C/c1ccco1)N/C(=C\c1ccccc1)C(=O)NCCc1nc2ccccc2[nH]1,-46.3
18,Cn1c(N)c(C(=O)CSc2nc3ccccc3c(=O)n2CCCN2CCOCC2)c(=O)n(C)c1=O,2.7
19,CC(C)C(=O)N1CCN(c2ccccc2NC(=O)Cc2ccc(Cl)cc2)CC1,-69.7
20,CC(C)(C)c1ccc(C(=O)NCC2CCCN2S(=O)(=O)c2ccccc2)cc1 (stereo not shown),-6.28
21,COc1ccccc1C(=O)Nc1ccc(S(=O)(=O)N2CCc3ccccc32)cc1,-77
22,O=C(NCCCn1ccnc1)c1ccc(-c2ccccc2)cc1,-21.6
23,Cc1ccc(S(=O)(=O)NC(=NC2CCCCC2)c2ccc(F)cc2)cc1,-4.09

row,Structure (SMILES),"hERG current change (%, negative = inhibition) at 10uM [%]"
1,O=C(Nc1cccc(Cl)c1)c1cncn1-c1ccc(F)cc1,-68.1
2,O=C(c1cc(COc2ccc(F)c(F)c2)on1)N1CCOCC1,5.02
3,COC(=O)c1ccc(N2CCN(CC(=O)c3ccc(C)cc3)CC2)c([N+](=O)[O-])c1,-65
4,Cc1cc2c(=O)n(Cc3ccco3)c(SCC(=O)c3ccc(Cl)s3)nc2s1,-18.6
5,COc1cccc(CNS(=O)(=O)c2c(C)nc3sccn3c2=O)c1,-13.6
6,Cc1cccc(C(=O)Nc2ccc(C(=O)Nc3ccc(O)cc3)cc2)c1,12.5
7,CN1C(=O)c2c(sc3c2CC(C)(C)SC3)N2CCN=C12.Cl,-72.6
8,O=[N+]([O-])c1cc([N+](=O)[O-])c(Oc2c(F)ccc(F)c2F)cc1NN1CCCCC1,19.8
9,O=C(/C=C/c1ccc(F)cc1)N1CCN(Cc2ccccc2)CC1,-40.6
10,COc1ccccc1CCCNC(=O)C1CCC(=O)N(CCc2ccc(Cl)cc2)C1 (stereo not shown),-60.5
11,COc1ccc(/C=N/n2cnc3c([nH]c4ccc(Br)cc43)c2=O)cc1CN1CCOCC1,-8.88
12,CCSC1=N/C(=C\c2ccccc2)C(=O)N1c1ccc(OC)cc1,6.36
13,Cc1cccc(C)c1OC1(c2ccccc2)OC(=O)c2ccccc21 (stereo not shown),10.9
14,Cl.Clc1ccc(COc2ccccc2CNCc2cccnc2)cc1,-31.1
15,Cc1cc(Cl)ccc1C(=O)C1CCCN(C(=O)c2snnc2C)C1 (stereo not shown),-56.1
16,COc1ccccc1CCN=C(N)NS(=O)(=O)c1ccc(C)c(C)c1,9.37
17,OCC1CO1 (stereo not shown),15.8
18,Cn1c(=O)cc(SCC(=O)NCCCN2CCOCC2)c2ccc(Cl)cc21,-3.15
19,COCCn1nnnc1C(c1ccc(OC)cc1)N1CCN(C(=O)c2ccco2)CC1.Cl (stereo not shown),-4.77
20,O=C(O)c1ccccc1OCc1ccccc1Cl,6.55
21,COc1ccc(N2CCN(C(=O)c3cc(=O)c4cc(C)c(C)cc4o3)CC2)cc1,0.819
22,CC(NC(=O)COC(=O)CNC(=O)C1CCCCC1)c1ccccc1 (stereo not shown),-3.81
23,O=C(c1cc(O)c(O)c([N+](=O)[O-])c1)c1ccccc1F,2.56

row,Structure (SMILES),"hERG current change (%, negative = inhibition) at 10uM [%]"
1,Cc1cccc(-c2cc3nc(C)cc(NCCCn4ccnc4)n3n2)c1,-59.3
2,Cc1cccc(C)c1NC(=O)COC(=O)c1cc(=O)c2ccccc2o1,5.2
3,COc1ccc(OC)c(NC(=O)COC(=O)c2ccc(OC)c(S(=O)(=O)N3CCCC3)c2)c1,16.9
4,CN(C)S(=O)(=O)N1CCC(c2ccc(F)cc2)C(COc2ccc3c(c2)OCO3)C1 (stereo not shown),10.2
5,Cc1ccc(Nc2nc(N)nc(CCl)n2)c(C)c1,16.1
6,COc1ccccc1NC(=O)N(Cc1cc2cc(OC)c(OC)cc2[nH]c1=O)CC1CCCO1 (stereo not shown),-9.13
7,CC(NC(=O)c1ccc(N(C)C)c([N+](=O)[O-])c1)c1ccc(-n2ccnc2)cc1 (stereo not shown),-62.9
8,CC[C@@]12C(=O)N(c3cccc(F)c3)C(=O)N1[C@H](c1cccc(C)c1)[C@@H]1C(=O)N(Cc3ccccc3)C(=O)[C@@H]12,0.427
9,Cc1ccccc1NC(=O)CN1CCN(C(=O)c2ccco2)CC1,-29.4
10,CN(C)CCn1c(C(=O)Nc2ccccc2)cc2ccccc21.Cl,-58.9
11,COc1ccc(-c2nc3oc4cc(OC)ccc4c(=O)c3c(=O)n2Cc2ccco2)cc1,-27.5
12,COc1ccc(C2Nc3ccccc3C(=O)N2NC(C)=O)c(OC)c1 (stereo not shown),14.3
13,COc1ccc2[nH]c3c(c2c1)CCN1C(=O)N([C@@H](C)C(=O)NCc2ccccc2OC)C(=O)[C@]31C,-17.2
14,O=C(CN1C(=O)CC(c2ccco2)Sc2ccccc21)NCc1ccc2c(c1)OCO2 (stereo not shown),-37.1
15,CC(C)(Oc1ccc(Cl)cc1)C(=O)OCC(=O)N1CCN(c2ccccc2)CC1,-7.02
16,O=C(NCC(c1ccco1)N1CCCC1)c1cccc(NS(=O)(=O)c2ccccc2)c1 (stereo not shown),-5.9
17,Cn1c(N2CCC(C(N)=O)CC2)nc2c1c(=O)n(Cc1ccc(Br)cc1)c(=O)n2C,-57.3
18,O=C(OCC(=O)N1CCCCC1)c1c[nH]c2ccccc12,-7.04
19,O=C(c1cc(-c2ccccc2)on1)N1CCCC1,9.39
20,CSc1ccccc1C(=O)NCCS(=O)(=O)N1CCN(c2ccc(F)cc2)CC1,-67.6
21,Cc1nn(C2CCOC(C)(C)C2)c2c1C(c1ccc(OC(C)C)cc1)SCC(=O)N2 (stereo not shown),-15.5
22,Clc1ccc2oc(SCc3cccnc3)nc2c1,-16.2
23,CCOC(=O)N1CCC(N2Cc3cccc(C(=O)Nc4cccc(F)c4)c3C2=O)CC1,-72.1

row,Structure (SMILES),"hERG current change (%, negative = inhibition) at 10uM [%]"
1,CCc1ccc(NC(=S)NC2CCN(Cc3ccccc3)CC2)cc1,-36.9
2,Cc1nn(C(C)C(=O)NCCCN2CCCCCC2)c(=O)c2c1sc1ccccc12 (stereo not shown),-28.1
3,CCn1c(SCC(=O)Nc2ccc3c(c2)OCO3)nnc1-c1ccccc1O,7.21
4,COc1cc(/C=N/NC(=O)c2csc3c2CCCC3)ccc1OCCN1CCOCC1,-31.9
5,NC(=O)C1CCN(C2=C(Cl)C(=O)c3ccccc3C2=O)CC1,13.6
6,CC1CCCCC1NC(=O)c1ccc(S(=O)(=O)NCc2ccco2)cc1 (stereo not shown),7.19
7,CCc1ccc(NC(=S)N2CCNC(=O)C2CC(=O)OC)cc1 (stereo not shown),7.17
8,CC(=C1C(=O)c2ccccc2C1=O)N1CCN(c2ccc(F)cc2)CC1,-69.8
9,O=C(CN1CCN(C(=O)c2ccco2)CC1)Nc1ccc(F)cc1F,-49.6
10,O=S(=O)(c1ccccc1)N1CCN(c2ccnc3cc(Cl)ccc23)CC1,-84
11,COCc1nnc(NC(=O)c2cccc(NC(=O)c3ccccc3)c2)s1,-8.59
12,O=C(c1cnc2ccccc2n1)N1CCN(c2ccc(C(F)(F)F)cn2)CC1,-17.1
13,N#CC1(c2nc3ccccc3[nH]2)CC1c1ccc2c(c1)OCO2 (stereo not shown),0.101
14,COc1ccccc1N(CC(=O)N1CCCC1)S(=O)(=O)c1ccc(C)cc1,5.18
15,O=C(O)C1CCCCC1C(=O)Nc1ccccc1Cl (stereo not shown),15.1
16,COc1ccc(N2CCN(C(C)C(=O)N(C)Cc3ccccc3)CC2)cc1 (stereo not shown),-17.3
17,Cc1ccc(S(=O)(=O)NCCC(=O)Nc2cc(F)ccc2C)cc1C,2.51
18,CCOC(=O)c1ccc(NC(=O)CSc2nc(=O)n(CCN3CCOCC3)c3c2CCC3)cc1,-32
19,CCCc1cc(=O)oc2cc(OCC(=O)NCCCn3ccnc3)ccc12,-47.1
20,CN(C)CCO/N=C(\c1ccc(Br)cc1)c1cccnc1.O=C(O)C(=O)O,-63.5
21,CCCc1cc(=O)[nH]c(SCC(=O)N(CC)Cc2ccccc2)n1,7.9
22,Cl.c1ccc2c(Nc3nc(N4CCOCC4)c4ccccc4n3)cccc2c1,-6.79
